The values below come from ChEMBL document CHEMBL1961873, “Compounds: GSK PKIS; Assays: Nanosyn kinase panel” (2012).

SMILES strings stand for the structures.

Test [1] concerns the target T1, Serine/threonine-protein kinase TBK1 (Homo sapiens) (UniProt Q9UHD2).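 Note: values are mean inhibition of TBK1, screened as part of the GSK published kinase inhibitor set.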
T1 sequence (whole entry): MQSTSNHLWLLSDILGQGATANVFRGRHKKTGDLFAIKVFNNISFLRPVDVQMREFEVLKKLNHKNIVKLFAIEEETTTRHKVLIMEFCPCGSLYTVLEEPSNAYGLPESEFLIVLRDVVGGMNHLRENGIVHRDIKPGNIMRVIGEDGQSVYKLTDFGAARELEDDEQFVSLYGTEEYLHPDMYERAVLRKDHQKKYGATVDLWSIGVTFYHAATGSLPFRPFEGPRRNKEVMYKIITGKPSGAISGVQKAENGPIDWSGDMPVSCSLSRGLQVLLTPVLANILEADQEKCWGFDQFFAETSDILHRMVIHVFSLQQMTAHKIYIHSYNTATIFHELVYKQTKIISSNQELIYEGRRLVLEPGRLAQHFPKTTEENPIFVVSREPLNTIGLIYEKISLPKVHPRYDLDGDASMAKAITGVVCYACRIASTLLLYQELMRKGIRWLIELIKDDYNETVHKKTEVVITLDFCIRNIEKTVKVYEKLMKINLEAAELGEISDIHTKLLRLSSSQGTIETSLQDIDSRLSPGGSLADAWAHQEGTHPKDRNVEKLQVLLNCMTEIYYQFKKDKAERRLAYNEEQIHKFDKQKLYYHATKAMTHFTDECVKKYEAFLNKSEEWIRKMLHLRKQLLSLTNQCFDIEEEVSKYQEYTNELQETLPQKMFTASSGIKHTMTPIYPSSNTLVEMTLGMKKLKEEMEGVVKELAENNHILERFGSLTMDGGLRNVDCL
To be noted: at 1 µM.

Test [2] concerns the target T2, Testis-specific serine/threonine-protein kinase 1 (Homo sapiens) (UniProt Q9BXA7).
T2 sequence (whole entry): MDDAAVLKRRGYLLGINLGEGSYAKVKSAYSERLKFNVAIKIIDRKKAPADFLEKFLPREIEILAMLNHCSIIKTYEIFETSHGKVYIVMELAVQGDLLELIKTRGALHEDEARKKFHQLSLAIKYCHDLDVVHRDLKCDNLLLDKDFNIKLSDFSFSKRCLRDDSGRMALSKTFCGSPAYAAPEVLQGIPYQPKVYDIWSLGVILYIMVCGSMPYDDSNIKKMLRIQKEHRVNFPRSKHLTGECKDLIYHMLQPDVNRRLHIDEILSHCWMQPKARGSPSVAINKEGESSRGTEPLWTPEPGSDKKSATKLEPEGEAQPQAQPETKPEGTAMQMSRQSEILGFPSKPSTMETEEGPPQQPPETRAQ
Conditions: at 0.1 µM.

Test [3] concerns the target T2, Testis-specific serine/threonine-protein kinase 1 (Homo sapiens). Conditions: at 1 µM.
The target in test [4] is T3, Testis-specific serine/threonine-protein kinase 2 (Homo sapiens) (UniProt Q96PF2).
T3 sequence (whole entry): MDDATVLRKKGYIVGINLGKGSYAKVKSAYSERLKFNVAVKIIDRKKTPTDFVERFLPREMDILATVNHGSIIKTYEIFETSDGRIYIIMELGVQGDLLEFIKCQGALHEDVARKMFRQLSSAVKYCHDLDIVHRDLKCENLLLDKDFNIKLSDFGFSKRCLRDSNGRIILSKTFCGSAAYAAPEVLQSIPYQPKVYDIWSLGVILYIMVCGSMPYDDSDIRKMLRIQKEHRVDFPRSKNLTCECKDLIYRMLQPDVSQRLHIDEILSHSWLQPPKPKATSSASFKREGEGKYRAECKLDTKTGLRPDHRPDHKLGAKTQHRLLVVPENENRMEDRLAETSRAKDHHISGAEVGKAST
To be noted: at 0.1 µM.

In test [5] the target is T3, Testis-specific serine/threonine-protein kinase 2 (Homo sapiens). Conditions: at 1 µM.
Test [6] concerns the target Casein kinase I isoform alpha (Homo sapiens) (UniProt P48729). To be noted: at 0.1 µM.
For test [7] the target is unchanged. Conditions: at 1 µM.
The target of test [8] is Casein kinase I isoform gamma-1 (Homo sapiens) (UniProt Q9HCP0). Conditions: at 0.1 µM.
Casein kinase I isoform gamma-1 (Homo sapiens), sequence (Q9HCP0 whole entry, looked up, canonical isoform): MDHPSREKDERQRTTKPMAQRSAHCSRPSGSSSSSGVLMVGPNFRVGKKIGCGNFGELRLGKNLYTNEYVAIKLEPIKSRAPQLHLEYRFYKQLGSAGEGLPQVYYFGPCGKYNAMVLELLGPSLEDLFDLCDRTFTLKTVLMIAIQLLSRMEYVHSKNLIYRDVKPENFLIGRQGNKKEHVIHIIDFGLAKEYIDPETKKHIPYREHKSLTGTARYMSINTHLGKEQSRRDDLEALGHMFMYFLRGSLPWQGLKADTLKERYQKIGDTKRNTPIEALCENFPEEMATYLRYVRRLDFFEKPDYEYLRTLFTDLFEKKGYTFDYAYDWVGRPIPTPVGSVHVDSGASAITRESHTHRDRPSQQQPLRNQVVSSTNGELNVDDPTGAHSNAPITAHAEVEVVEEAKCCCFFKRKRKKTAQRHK
The target is the same in test [9]. Conditions: at 1 µM.
Test [10] has as its target Casein kinase I isoform gamma-2 (Homo sapiens) (UniProt P78368). Conditions: at 0.1 µM.
The target is the same in test [11]. Conditions: at 1 µM.
Test [12] concerns the target Casein kinase I isoform gamma-3 (Homo sapiens) (UniProt Q9Y6M4). To be noted: at 0.1 µM.
For test [13] the target is unchanged. To be noted: at 1 µM.
The target of test [14] is Cyclin-dependent kinase 1 (Homo sapiens) (UniProt P06493). To be noted: at 0.1 µM.
Cyclin-dependent kinase 1 (Homo sapiens), sequence (P06493 whole entry, looked up): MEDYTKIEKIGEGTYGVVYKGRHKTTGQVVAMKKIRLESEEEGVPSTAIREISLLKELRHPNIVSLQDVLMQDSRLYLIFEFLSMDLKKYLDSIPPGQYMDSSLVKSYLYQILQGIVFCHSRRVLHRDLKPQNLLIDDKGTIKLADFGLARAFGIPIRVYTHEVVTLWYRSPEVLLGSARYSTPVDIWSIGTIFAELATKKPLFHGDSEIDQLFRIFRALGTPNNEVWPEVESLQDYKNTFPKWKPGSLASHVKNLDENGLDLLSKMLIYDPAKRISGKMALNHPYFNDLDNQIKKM
Test [15] shares this target. To be noted: at 1 µM.
Test [16] addresses Cyclin-dependent kinase 2 (Homo sapiens) (UniProt P24941). Conditions: at 0.1 µM.
For test [17] the target is unchanged. To be noted: at 1 µM.
Test [18] has the same target. Conditions: at 0.1 µM. The source holds these as a separate data set.
The target is the same in test [19]. To be noted: at 1 µM. The source holds these as a separate data set.
Test [20] addresses CDK3/Cyclin E (Homo sapiens) (UniProt P24864+Q00526). To be noted: at 0.1 µM.

By inhibition is commonly meant the drop in the measured response relative to a control, in per cent.

Casein kinase I isoform gamma-2 (Homo sapiens), sequence (P78368 whole entry, looked up, canonical isoform): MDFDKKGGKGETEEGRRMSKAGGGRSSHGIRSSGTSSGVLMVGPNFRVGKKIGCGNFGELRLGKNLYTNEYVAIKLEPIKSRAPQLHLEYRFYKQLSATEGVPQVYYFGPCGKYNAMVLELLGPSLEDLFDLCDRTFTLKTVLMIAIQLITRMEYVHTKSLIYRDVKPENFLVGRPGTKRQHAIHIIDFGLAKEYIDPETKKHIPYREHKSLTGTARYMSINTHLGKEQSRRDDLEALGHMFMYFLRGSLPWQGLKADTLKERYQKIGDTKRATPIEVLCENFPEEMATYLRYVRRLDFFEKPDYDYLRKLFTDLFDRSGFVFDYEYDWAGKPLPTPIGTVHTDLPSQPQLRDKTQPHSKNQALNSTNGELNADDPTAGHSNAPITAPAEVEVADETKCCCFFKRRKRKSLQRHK
CDK3/Cyclin E (Homo sapiens), sequence (P24864 whole entry, looked up): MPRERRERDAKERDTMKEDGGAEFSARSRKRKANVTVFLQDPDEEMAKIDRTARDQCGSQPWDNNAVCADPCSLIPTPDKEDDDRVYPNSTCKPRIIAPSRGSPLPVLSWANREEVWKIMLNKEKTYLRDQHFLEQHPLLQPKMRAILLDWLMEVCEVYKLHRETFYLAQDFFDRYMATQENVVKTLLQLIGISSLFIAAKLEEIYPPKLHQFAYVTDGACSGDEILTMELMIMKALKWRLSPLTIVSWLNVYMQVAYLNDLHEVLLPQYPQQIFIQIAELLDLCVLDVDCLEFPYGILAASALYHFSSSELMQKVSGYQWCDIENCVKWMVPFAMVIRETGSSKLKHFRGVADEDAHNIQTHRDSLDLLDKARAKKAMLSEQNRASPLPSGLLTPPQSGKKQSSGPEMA
CDK3/Cyclin E (Homo sapiens), sequence (Q00526 whole entry, looked up): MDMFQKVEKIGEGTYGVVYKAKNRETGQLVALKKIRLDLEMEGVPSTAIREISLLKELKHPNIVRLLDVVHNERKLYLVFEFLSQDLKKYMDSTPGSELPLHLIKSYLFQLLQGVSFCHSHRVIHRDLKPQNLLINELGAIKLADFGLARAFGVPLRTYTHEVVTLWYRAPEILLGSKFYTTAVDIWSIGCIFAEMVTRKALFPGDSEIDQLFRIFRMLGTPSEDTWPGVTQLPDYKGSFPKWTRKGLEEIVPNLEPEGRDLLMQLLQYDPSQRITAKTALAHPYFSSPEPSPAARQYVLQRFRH
Casein kinase I isoform alpha (Homo sapiens), sequence (P48729 2-337 limits assumed): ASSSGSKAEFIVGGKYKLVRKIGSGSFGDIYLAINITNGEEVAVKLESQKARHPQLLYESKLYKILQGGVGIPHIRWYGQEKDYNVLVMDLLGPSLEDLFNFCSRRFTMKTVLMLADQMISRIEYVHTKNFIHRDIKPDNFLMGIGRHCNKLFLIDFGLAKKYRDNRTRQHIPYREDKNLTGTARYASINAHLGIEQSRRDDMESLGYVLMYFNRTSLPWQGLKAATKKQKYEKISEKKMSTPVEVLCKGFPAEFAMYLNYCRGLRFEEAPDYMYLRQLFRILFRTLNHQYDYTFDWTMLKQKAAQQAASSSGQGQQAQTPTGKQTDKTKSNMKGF
Casein kinase I isoform gamma-3 (Homo sapiens), sequence (Q9Y6M4 whole entry, looked up, canonical isoform): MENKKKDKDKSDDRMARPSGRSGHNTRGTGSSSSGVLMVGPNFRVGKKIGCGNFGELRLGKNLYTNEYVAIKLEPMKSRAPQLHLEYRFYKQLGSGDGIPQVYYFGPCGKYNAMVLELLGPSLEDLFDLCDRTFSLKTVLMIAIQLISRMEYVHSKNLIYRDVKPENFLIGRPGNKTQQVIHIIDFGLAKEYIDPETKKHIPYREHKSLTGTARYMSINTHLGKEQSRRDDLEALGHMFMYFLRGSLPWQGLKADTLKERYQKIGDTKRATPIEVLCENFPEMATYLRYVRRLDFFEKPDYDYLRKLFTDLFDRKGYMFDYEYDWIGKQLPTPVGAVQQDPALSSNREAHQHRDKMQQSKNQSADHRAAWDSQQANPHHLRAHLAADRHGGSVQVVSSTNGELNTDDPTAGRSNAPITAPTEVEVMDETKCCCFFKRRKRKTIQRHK

As for `CC1=C(C(=O)Nc2ccc3[nH]ncc3c2)C(c2ccc3ccccc3c2)CC(=O)N1` (stereo not given), the inhibition in test [1] came out at 4.09%; in test [2] it was 1.35%; in test [3], 1.04%; in [4] it was 1.35%; in [5], 0.44%; in test [6] it was 1.57%. Besides, the inhibition in test [7] is 3.29%; in [8] it was 1.69%; in test [9] it was 3.15%; in test [10], 1.16%; in [11] it was 1.9%; in test [12] it was 0.93%. For the same compound, the inhibition in [13] worked out at 3.24%; in [14] it was 0.76%; in test [15], 2.25%; in test [16], 2.98%; in test [17], 9.64%; in test [18], 3.36%. In addition, the figures for the inhibition in test [19] and in [20] were 14.2% and 0.42%, respectively.
Consider `Cc1nnc(-c2ccc(C)c(-c3ccc(C(=O)Nc4cccc(C#N)c4)cc3)c2)o1`, for which the inhibition in [1] stood at 5%; in [2] it was 0.97%; in test [3], 2.9%; in [4], 1.4%; in test [5], 2.16%; in [6], 8.37%. Further, the inhibition in test [7] turned out to be 6.82%; in test [8], 1.85%; in test [9], 2.59%; in test [10] it was 1.7%; in test [11], 1.54%; in [12], 1.46%. In addition, the inhibition stood at 0.25% in [13]; 0.88% in test [14]; 1.11% in test [15]; 1.13% in test [16]; 0.6% in [17]; 1.82% in test [18]. The inhibition was found to be 2.15% in test [19] and 4.52% in test [20].
`N#Cc1c(NC(=O)c2cccc3ccccc23)sc2c1CCCC2`: the inhibition in test [1] was 6.64%; in [2], 3.39%; in test [3] it was 2.26%; in test [4], 0.88%; in [5], 0.92%; in test [6], -0.66%. The inhibition came out at 2.15% in [7]; 2.73% in test [8]; 2.82% in [9]; 2.2% in test [10]; 3.02% in test [11]; 2.06% in [12]. Also, the inhibition came out at 2.66% in [13]; 1.07% in test [14]; 5.24% in test [15]; 4.98% in test [16]; 0.97% in test [17]; 5.24% in test [18]. Further, the inhibition in test [19] was determined as 6.76%; in [20], 2.56%.
Turning to `CCn1c(-c2nonc2N)nc2c(C#CC(C)(C)O)nc(CN3CCCC3)cc21`, the inhibition in [1] was 9.67%; in [2], 0.35%; in [3], 9.75%; in test [4], -1.26%; in test [5] it was -0.69%; in test [6], -1.27%. For the same compound, the inhibition in test [7] was -0.92%; in [8] it was -0.23%; in test [9], 0.92%; in [10] it was -0.27%; in test [11] it was 0.03%; in [12], -1.33%. In addition, the inhibition is 0.33% in [13]; 1.45% in test [14]; 2% in test [15]; 2.04% in [16]; -0.71% in test [17]; 0.5% in test [18]. Besides, the values for the inhibition in test [19] and in test [20] were 1.53% and 2.36%, respectively.
For `CS(=O)(=O)CCNCc1nc(-c2ccc3ncnc(Nc4ccc(F)c(Cl)c4)c3c2)cs1`, the inhibition in [1] was 2.28%; in [2], 1.9%; in test [3], 0.45%; in [4] it was 0.45%; in [5], 1.08%; in [6] it was 0.89%. For the same compound, the inhibition in [7] was found to be 1.04%; in test [8], 1.14%; in test [9], 1.55%; in test [10], 1.92%; in [11] it was 0.64%; in test [12], 2.39%. For the same compound, the inhibition in test [13] was 3.39%; in test [14], -1.31%; in test [15] it was -0.06%; in test [16] it was 0.75%; in [17], 9.99%; in test [18], 0.06%. Further, the inhibition in test [19] came out at 1.32%; in test [20], 0.76%.
Turning to `Cc1cccc(-c2n[nH]cc2-c2ccc3ncccc3n2)n1`, the inhibition in [1] is -2.11%; in test [2], 0.8%; in test [3] it was 0.75%; in test [4] it was -0.09%; in [5], 1.08%; in test [6], 1.85%. The inhibition in test [7] was 1.42%; in test [8], 0.4%; in test [9], 1.1%; in test [10] it was 0.55%; in test [11] it was 0.49%; in test [12] it was 0.08%. Moreover, the inhibition in test [13] was 1.59%; in [14] it was 0.3%; in test [15], 2.06%; in test [16] it was 0.57%; in test [17], -1.61%; in [18] it was 0.23%. Besides, the results for the inhibition in [19] and in test [20] were 0.63% and 0.85%, respectively.
